Test results published in PubChem BioAssay AID1053117 (Broad Institute, 2014).
Entries with a potency or affinity are not part of this list. A number with no mark means an inactive call.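 Rule for the calls: active = compounds lowering cell ATP signal with a fitted half-effect dose at most twice the top valid dose; inconclusive = flat curve with 30 to 70% signal loss, or bad fit; inactive = wrong direction, flat within 30%, or weaker than limit.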

Assay: viability loss in HEK293 kidney cells – cell-based, cherry-picks, set 5, cytotoxicity control, dose response (AID 1053117);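 note: more negative means greater loss of ATP signal and more cytotoxicity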
Details: HEK293T viability, CellTiter-Glo ATP luminescence, 72 h; series mostly up to 26 µM; activity change, negative = cytotoxicity: at the top concentration

Structure (SMILES)	activity change, negative = cytotoxicity
CS(=O)(=O)N1CCN(c2ccc(NC(=O)c3ccc([N+](=O)[O-])o3)cc2)CC1	0.414%
CCc1ccc(NC(=O)CSc2nnc(-c3ccco3)o2)cc1	-13.1%
C[C@H](O)C#Cc1ccc2c(c1)O[C@@H](CN(C)C)[C@H](C)CN([C@@H](C)CO)S2(=O)=O	-8.58%
C[C@H](O)C#Cc1ccc2c(c1)O[C@H](CN(C)C)[C@H](C)CN([C@@H](C)CO)S2(=O)=O	-0.553%
COc1cccc(CN2CCN(C(=O)c3ccc(-c4ccccc4)cc3)CC2)c1OC	-10.4%
COc1ccc(C)cc1N(CC(=O)Nc1cccc(N(C)S(C)(=O)=O)c1)S(C)(=O)=O	-22.8%
CN1c2ccc(-c3ccccc3)cc2[C@H]2[C@H](CCN2C(=O)CN2CCOCC2)[C@H]1CO	0.716% [at 23.5 µM]
Cc1ccc(S(=O)(=O)N2CC[C@H]3[C@H](CO)Nc4ccc(-c5cccc(C(=O)N(C)C)c5)cc4[C@H]32)cc1	-12.3%
COc1ncccc1C(=O)NC1CCCc2c1cnn2-c1ccc(C)c(C)c1 (stereo not drawn)	-12.4%
C[C@@H]1CN([C@@H](C)CO)C(=O)c2cc(-c3ccccc3)cnc2O[C@@H]1CN(C)Cc1ccccc1	-16.4%
C[C@H]1CN([C@@H](C)CO)C(=O)c2cc(-c3ccccc3)cnc2O[C@@H]1CN(C)Cc1ccccc1	-18.5%
COCC(C)n1c(SCc2nc(N)nc(Nc3ccccc3C)n2)nc2ccccc2c1=O (stereo not drawn)	0.498%
CCN(Cc1ccncc1)C(=O)c1ccc2c(c1)S(=O)(=O)c1ccccc1C2=O	-29.1%
N#C[C@@H]1[C@H](c2ccccc2C2=CCCCC2)[C@@H](CO)N1S(=O)(=O)c1ccccc1	-10.8%
CC1CN(C(=O)c2cc3c(=O)n4ccccc4nc3n2C)CC(C)O1 (stereo not drawn)	-20.5%
O=C(Nc1ccccc1F)N1C[C@@H]2[C@H](c3ccccc31)[C@H](CO)N2C(=O)C1CCOCC1	-4.17% [at 23.5 µM]
N#C[C@@H]1[C@H](c2ccccc2C2=CCCCC2)[C@H](CO)N1S(=O)(=O)c1ccccc1	-14.8%

Structure (SMILES)	activity change, negative = cytotoxicity
CC(C)(C)c1cc(Cl)c(O)c(NC(=S)NC(=O)c2cccnc2)c1	-26.8%
CC(C)(C)[S@](=O)N1Cc2cc(C(=O)NCc3ccccc3F)nc(-c3cccc(-c4cncnc4)c3)c2[C@@H]1CCO	0.126%
O=C(CC1Nc2ccccc2NC1=O)Nc1ccc2c(c1)OCO2 (stereo not drawn)	-15.4%
COC(=O)C[C@@H]1CC[C@@H]2[C@H](COc3ccc(NC(=O)Cc4cccs4)cc3C(=O)N2C)O1	-11.8% [at 23.5 µM]
CN(C)c1ccc(-c2ccnc3c2CC(C)(C(=O)NCC2CC2)O3)cc1 (stereo not drawn)	-18.8%
Cn1cc([N+](=O)[O-])c(C(=O)Nc2cc(Oc3ccccc3)cc([N+](=O)[O-])c2)n1	-11.3%
O=C(Nc1ccccc1F)N1C[C@@H]2[C@H](c3ccccc31)[C@@H](CO)N2C(=O)C1CC1	-6.87%
CCCc1cc(C(=O)OC)c(NC(=O)CCC(=O)O)s1	-10.7%
CCOc1ccccc1NC(=O)c1c(NC(=O)CCC(=O)O)sc2c1CCCCC2	-13.1%
Nc1nc(-c2cc3c(cc2Cl)OCCO3)cs1	-9.84%
CN(C)C(=O)c1ccc(-c2ccc3c(c2)[C@H]2[C@H](CCN2C(=O)c2ccc(F)cc2)[C@@H](CO)N3C)cc1	-39.6% [at 23.5 µM]
CCCCOc1ccc(C(C)NC(=O)C2CCCN(S(=O)(=O)CCC)C2)cc1 (stereo not drawn)	1.02%
N#C[C@H]1[C@@H](c2ccccc2C2=CCCCC2)[C@H](CO)N1S(=O)(=O)c1ccccc1	-7.13% [at 23.5 µM]
C[C@@H]1CN([C@H](C)CO)C(=O)c2cc(-c3ccccc3)cnc2O[C@@H]1CN(C)Cc1ccccc1	-14.5%
Cc1ccc(O)c(-c2cc(-c3cccc(Br)c3)n[nH]2)c1	6.7%
C[C@H](CO)N1C[C@H](C)[C@H](CN(C)C)Oc2cc(C#C[C@@H](C)O)ccc2S1(=O)=O	-0.273%
